VP16 counter: counter-screen for ROR gamma inhibitors: Gal4-VP16 reporter; Drosophila S2 Gal4-VP16 UAS-luciferase, luminescence, 20 h; Potency, µM (series often up to 53.6 µM), without a hit: top-dose activity, negative = inhibition, usual class: inhibitors; hit rate 3.5% among 310,000; AID 2546;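 also: Gal4-VP16 expression switched on by copper sulfate through the metallothionein promoter; nearly all actives have a fitted effect of over 50% in size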
RORg inh: inhibitors of mouse ROR gamma transcriptional activity; P51450; Drosophila S2 Gal4-RORgamma UAS-luciferase reporter, 20 h; Potency, µM (doses to about 53.6 µM), without a hit: at the highest dose activity change, negative = inhibition, actives largely listed as inhibitors; hit rate 5.4% among 310,000; AID 2551; also: nearly all actives have a fitted effect of over 60% in size
Target sequence (P51450 whole entry, looked up, the tested form may be a part): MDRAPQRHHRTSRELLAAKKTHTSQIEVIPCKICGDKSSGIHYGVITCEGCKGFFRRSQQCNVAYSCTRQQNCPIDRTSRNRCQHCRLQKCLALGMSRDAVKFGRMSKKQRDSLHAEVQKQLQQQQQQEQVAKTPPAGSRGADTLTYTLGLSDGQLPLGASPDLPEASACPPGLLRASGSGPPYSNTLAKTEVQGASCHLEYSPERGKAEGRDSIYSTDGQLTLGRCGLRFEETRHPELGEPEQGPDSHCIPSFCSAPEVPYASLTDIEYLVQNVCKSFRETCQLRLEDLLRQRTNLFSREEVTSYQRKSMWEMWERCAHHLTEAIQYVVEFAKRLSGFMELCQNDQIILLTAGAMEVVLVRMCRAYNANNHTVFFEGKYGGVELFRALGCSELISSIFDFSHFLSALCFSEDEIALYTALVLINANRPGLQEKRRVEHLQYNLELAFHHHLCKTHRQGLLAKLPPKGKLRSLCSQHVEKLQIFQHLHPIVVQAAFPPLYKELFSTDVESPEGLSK
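ROR gamma transcriptional activity was tracked as Gal4-UAS luciferase output in stably transfected Drosophila Schneider cells, with compound added 1 hr before 700 uM copper sulfate induction and a 20 hr ambient-temperature incubation.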
KinaseGlo FLuc: counter-screen: inhibitors of Kinase-Glo firefly luciferase | Potency, µM (titrated, usually from 38.3 µM), for inactives: at the top dose activity change, negative = inhibition, hits mostly inhibitors | hit rate 0.28% among 200,000 | Q27757 | Kinase-Glo luciferase, ATP luminescence, 8 min; also: nearly all actives have a fitted effect of over 60% in size
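Substrate mix (final 50 mM imidazole pH 7.2, 50 mM KCl, 7 mM MgCl2, 10 uM ATP, 0.01% Tween 20, 0.05% BSA) plus pin-tool compound, then Kinase-Glo detection mix; 8 min ambient, luminescence read.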
The depositor's hits bear a star; [ ] = another dose, or the depositor's remark. Only some compounds are listed: those with a hit (about 6.2% of all), similar ones and a draw of the others. Calls follow the shape of the dose curve; as a rule, active = well fitted curve in the direction sought with a large enough effect; inconclusive = small, poorly fitted or top-dose-only effect, or another doubt; inactive = no such curve, though single readings can be large; an effect the other way counts as inactive or inconclusive. % is scaled to controls: 0 for no effect and ±100 for the full control effect; potency is read from the fitted curve at half-maximal effect.

Results for COc1cc(/C=C/c2ccc3cccc(O)c3n2)cc(Br)c1OC ?
VP16 counter: 5.01µM*; RORg inh: 1.26µM*

How did OCC(O)/C=N/Nc1nc2ccccc2s1 (stereo not given) do in these assays?
VP16 counter: 13.9%; RORg inh: 24.1%; KinaseGlo FLuc: 1.8%

How did CSc1ccc(/C=C/C(=O)NC(=O)c2ccccc2O)cc1 do in these assays?
VP16 counter: -11.9%[10 µM]; RORg inh: 6.1%; KinaseGlo FLuc: -7.0%

Results for CCCC(=NC(C)CC)C1=C(O)CC(c2ccccc2)CC1=O (stereo not given) ?
VP16 counter: -10.3%; RORg inh: 25.0%

How did COc1ccc(Br)cc1CN(C)C(=O)c1cc(Cl)c2c(c1)OCCO2 do in these assays?
VP16 counter: 5.2%; RORg inh: 3.0%

What do the screens show for `CCN1CCN(c2nc(C)c3c(n2)CCCC3=O)CC1`?
VP16 counter: 2.4%; RORg inh: 1.9%; KinaseGlo FLuc: -0.9%

Results for O=c1[nH]c(=O)n(Cc2ccco2)c2c1C(C(F)(F)F)(C(F)(F)F)N=C(CCc1ccccc1)N2 ?
VP16 counter: -12.0%; RORg inh: inconclusive; KinaseGlo FLuc: -0.9%

Results for CNC(=S)N/N=C/c1cc(C)n(-c2ccc(Cl)c(Cl)c2)c1C ?
VP16 counter: 4.47µM*; RORg inh: 0.794µM*; KinaseGlo FLuc: 0.6%

Results for Cc1ccc(S(=O)(=O)N=S(CC2CC2(Cl)Cl)CC2CC2(Cl)Cl)cc1 (stereo not given) ?
VP16 counter: 2.1%; RORg inh: -6.6%; KinaseGlo FLuc: -2.2%

Results for Cc1ccc(C(=O)NC(=S)Nc2ccc(Oc3ccc(Cl)cc3)cc2)cc1 ?
VP16 counter: inconclusive; RORg inh: 0.891µM*; KinaseGlo FLuc: -1.0%

Results for c1ccc(N2CCN(c3nc4cc5c(cc4s3)OCCO5)CC2)cc1 ?
VP16 counter: -10.8%; RORg inh: -33.9%; KinaseGlo FLuc: 2.2%

Results for Cc1ccccc1N1CCN(S(=O)(=O)C[C@]23CCC(CC2NC(=O)[C@@H](N)CCS(C)(=O)=O)C3(C)C)CC1 (stereo not given in full) ?
KinaseGlo FLuc: -5.0%

What do the screens show for `Cc1ccc(N(C(=O)c2ccco2)C(C(=O)NC2CCCC2)c2ccco2)c(C)c1` (stereo not given)?
VP16 counter: 4.4%; RORg inh: 18.0%

How did COC(=O)N1CCC2(CC1)CCN(c1ccncc1)CC2 do in these assays?
VP16 counter: -2.6%; RORg inh: -30.1%; KinaseGlo FLuc: -3.2%

How did CCOCCCN1CN(Cc2ccco2)CNC1=S do in these assays?
VP16 counter: -4.3%; RORg inh: 11.2µM*; KinaseGlo FLuc: -5.3%

Results for Cc1cccc(NC(=S)Nc2ccccn2)c1C ?
VP16 counter: 1.78µM*; RORg inh: 1.12µM*; KinaseGlo FLuc: 0.5%

What do the screens show for `CCCC[C@H](NC(C)=O)C(=O)N[C@@H](CCC(=O)O)C(=O)N[C@@H](Cc1cnc[nH]1)C(=O)N[C@H](Cc1ccccc1)C(=O)N[C@@H](CCCN=C(N)N)C(=O)N[C@H](Cc1c[nH]c2ccccc12)C(=O)NCC(N)=O`?
VP16 counter: -4.1%; RORg inh: 9.5%

What do the screens show for `CN1C(=O)/C(=C/c2ccccc2OCc2cccc(F)c2)N(C)C1=S`?
VP16 counter: -5.1%; RORg inh: 0.0%; KinaseGlo FLuc: 1.7%

What do the screens show for `COc1ccc(S(=O)(=O)N2CCN(C)CC2)cc1C(=O)N1CCCCC1`?
VP16 counter: 0.6%; RORg inh: -19.2%

How did Cc1cc(C)cc(NC(=S)NCc2ccc(S(N)(=O)=O)cc2)c1 do in these assays?
VP16 counter: -5.5%; RORg inh: -18.8%; KinaseGlo FLuc: -0.8%

Results for Cc1ccc(Cc2cnc(NC(=O)/C(C#N)=C/c3ccc(-c4ccc([N+](=O)[O-])cc4)o3)s2)cc1 ?
VP16 counter: 0.3%; RORg inh: 2.24µM*; KinaseGlo FLuc: 3.6%

What do the screens show for `O=C(NCCC1=CCCCC1)c1ccc(F)cc1`?
VP16 counter: 11.2µM*; RORg inh: inconclusive; KinaseGlo FLuc: -3.2%

How did CCc1c(C)nc2ncnn2c1NCCc1ccc(OC)cc1 do in these assays?
VP16 counter: 17.8µM*; RORg inh: 5.1%; KinaseGlo FLuc: -1.1%

What do the screens show for `CC(=O)N(c1ccccc1)C1CCCC1`?
VP16 counter: 1.3%; RORg inh: -10.7%; KinaseGlo FLuc: -2.5%

What do the screens show for `CCCc1nnc(NC(=O)c2cccc(OC)c2)s1`?
VP16 counter: -16.5%; RORg inh: 7.08µM*; KinaseGlo FLuc: -3.0%

What do the screens show for `COC1=CC(C)C2CC3OC(=O)CC4C(C)=C(OC)C(=O)C([C@]2(C)C1=O)[C@]34C` (stereo not given in full)?
VP16 counter: -7.8%; RORg inh: 20.8%; KinaseGlo FLuc: 3.4%

What do the screens show for `O=C1Nc2ccc(Br)cc2/C1=C/C(=O)c1ccc2c(c1)OCO2`?
VP16 counter: inconclusive; RORg inh: 11.2µM*

Results for Clc1ccc(C2Nc3cccc4cccc(c34)N2)cc1Cl ?
VP16 counter: 1.4%; RORg inh: 9.3%[1.91 µM]

Results for O=C(NCC(=O)N(CC1CCCO1)C(C(=O)NC1CCCCC1)c1cccnc1)c1cccs1 (stereo not given) ?
VP16 counter: 0.0%; RORg inh: 4.7%; KinaseGlo FLuc: -0.8%

Results for CN(C)S(=O)(=O)c1ccc(-c2csnn2)s1 ?
VP16 counter: 9.6%; RORg inh: -1.4%; KinaseGlo FLuc: -1.3%

How did CC1=NN(c2nc(C)cc(C)n2)C(=O)C1CCC(C)C (stereo not given) do in these assays?
VP16 counter: 7.94µM*; RORg inh: 2µM*; KinaseGlo FLuc: -3.5%

How did CCOc1ccc(/C=C2\SC(=S)N(CCCC(=O)NCCCN3CCOCC3)C2=O)cc1 do in these assays?
VP16 counter: 0.891µM*; RORg inh: 0.398µM*

How did COC(=O)CSc1cc(C(F)(F)F)nc(-c2ccccn2)n1 do in these assays?
VP16 counter: 13.6%; RORg inh: -13.6%; KinaseGlo FLuc: 1.3%

What do the screens show for `CCOC(=O)c1c(C)[nH]c(C(=O)CSc2nnc(Nc3ccccc3F)s2)c1C`?
VP16 counter: 27.1%; RORg inh: -2.3%; KinaseGlo FLuc: 1.6%

Results for Cc1cccc(Cn2c(C(C)O)nc3ccccc32)c1 (stereo not given) ?
VP16 counter: -9.1%; RORg inh: -7.7%; KinaseGlo FLuc: -2.4%

Results for Cc1nnc(SCc2nc(N)nc(Nc3ccccc3)n2)s1 ?
VP16 counter: -7.6%; RORg inh: inconclusive; KinaseGlo FLuc: -6.7%

How did CC(C)C[C@H](NC(=O)[C@H](Cc1ccccc1)NC(=O)CNC(=O)CNC(=O)[C@@H](N)Cc1ccc(O)cc1)C(=O)N[C@@H](CCCN=C(N)N)C(=O)N[C@@H](CCCN=C(N)N)C(=O)N[C@@H](CCC(N)=O)C(=O)N[C@@H](Cc1ccccc1)C(=O)N[C@@H](CCCCN)C(=O)N[C@H](C(=O)N[C@H](C(=O)N[C@H](C(=O)O)[C@@H](C)O)C(C)C)C(C)C do in these assays?
VP16 counter: 2.1%; RORg inh: 9.6%

What do the screens show for `CCCn1c(=O)c(C(=O)NNC(=O)c2ccc(Cl)cc2Cl)c(O)c2ccccc21`?
VP16 counter: -15.1%; RORg inh: -42.6%

What do the screens show for `COc1ccc(C(=O)N/C(=C\c2cn(S(=O)(=O)N(C)C)c3ccccc23)C(=O)N2CCN(C)CC2)cc1`?
VP16 counter: 13.6%; RORg inh: 4.8%

Results for C/C(CCc1ccc2c(c1)OCO2)=N\NC(=O)c1ccc(C)cc1C ?
VP16 counter: -2.5%; RORg inh: 0.6%; KinaseGlo FLuc: 4.3%

Results for N#C/C(=C/c1ccc(-c2ccc(S(N)(=O)=O)cc2)o1)C(=O)Nc1ccccc1 ?
VP16 counter: -60.4%; RORg inh: 22.0%[10 µM]; KinaseGlo FLuc: -2.0%

What do the screens show for `COc1ccccc1-c1cnnc(N/N=C/c2ccc(-c3cccc(Br)c3)o2)n1`?
VP16 counter: 2µM*; RORg inh: 1µM*; KinaseGlo FLuc: 2.6%

What do the screens show for `S=C(Nc1ccccc1)Nc1nc2ccccc2n1CCOc1ccc(Cl)cc1`?
VP16 counter: 1.78µM*; RORg inh: 2.24µM*; KinaseGlo FLuc: -1.6%

Results for COc1cc2c(=O)n(CCCN3CCOCC3)c(=S)[nH]c2c(OC)c1OC ?
VP16 counter: 1.2%; RORg inh: -26.0%; KinaseGlo FLuc: 0.2%

How did Cc1cccc(Cn2c(C)nc3c(N)c(C)c(C)cc32)c1 do in these assays?
VP16 counter: inconclusive; RORg inh: 12.6µM*; KinaseGlo FLuc: -3.8%

Screens deposited in PubChem BioAssay by National Center for Advancing Translational Sciences (NCATS).
